INS-1E GSIS act – primary screen for activators of insulin secretion dependent on glucose, INS-1E cells, GLuc reporter luminescence; INS-1E GLuc reporter insulin secretion, 2-3 h; activation, % at 16.6 µM; 0.61% of 370,000 active; AID 743287;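 active = lowest replicate activation of at least 40%, so every replicate reaches that level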
EWS-Fli block – blocks EWS/Fli oncoprotein-driven transcription | A673 NR0B1-luciferase reporter, viability-normalised | inhibition, % at 12.6 µM | AID 651661 | 0.67% of 350,000 active;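 active = mean inhibition of at least 50% after viability correction, with every replicate also passing that limit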;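 note: firefly luciferase signal divided by Alamar Blue viability fluorescence both relative to DMSO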
RAD52 anneal inh – inhibitors of human RAD52 DNA annealing; 0.46% of 360,000 active; P43351; recombinant RAD52 DNA annealing, FRET fluorescence; inhibition, % at 18.7 µM;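 active = every replicate showing at least 50% inhibition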
Target sequence (P43351 whole entry, looked up): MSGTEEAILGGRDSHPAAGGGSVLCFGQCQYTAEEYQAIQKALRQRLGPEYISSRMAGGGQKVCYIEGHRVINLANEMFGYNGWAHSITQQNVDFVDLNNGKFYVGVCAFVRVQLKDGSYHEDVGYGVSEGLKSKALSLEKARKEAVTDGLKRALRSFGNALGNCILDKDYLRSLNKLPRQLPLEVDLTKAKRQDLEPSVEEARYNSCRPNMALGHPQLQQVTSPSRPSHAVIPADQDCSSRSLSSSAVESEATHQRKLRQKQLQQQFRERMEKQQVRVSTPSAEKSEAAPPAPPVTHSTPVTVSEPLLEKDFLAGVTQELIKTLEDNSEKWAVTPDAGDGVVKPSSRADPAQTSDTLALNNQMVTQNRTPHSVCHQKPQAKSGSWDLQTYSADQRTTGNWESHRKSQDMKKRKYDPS
RAD54 branch – blocks human RAD54 Holliday junction branch migration | FAM/BHQ fluorescence | inhibition, % at 10.4 µM | 0.14% of 360,000 active | AID 602329;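 active = mean normalized replicate activity at least 40 and at least half of replicates scoring 40 or more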;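 note: inhibitors cause a drop in the FAM fluorescence signal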
LGR2 inh – blocks bursicon-induced cAMP signaling via Drosophila LGR2 | AID 720647 | 0.35% of 380,000 active | inhibition, % at 9.99 µM | HEK293 LGR2, CRE-luciferase, bursicon-stimulated, 4 h;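 active = drop in luminescence signal, shown as inhibition above about 50% in the replicate tests, limit read from the data, passing the limit was not always enough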;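 note: agonist challenge used bursicon conditioned medium at about half maximal strength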
CFTR F508del cor – CFTR F508del correction in bronchial cells; 0.36% of 350,000 active; CFBE cells, YFP halide quenching; stimulated with forskolin plus potentiator P3; % fluorescence drop versus neutral controls; activity (quench increase), % at 7.58 µM;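 active = mean added fluorescence quench of at least 8% versus neutral control, with both replicates also reaching 8%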;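 note: cells transiently co-express mutant CFTR-F508del with the halide-sensitive YFP; corrector assay measuring rescue of mutant channel to the surface after 24 h compound exposure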
Large screens that a line does not name were inactive. Sampled rows, rich in hits. Any-hit rate of the full collection: about 1.8%.

COc1nc(-c2ccccc2)cc(-c2ccc3c(c2)OCO3)c1C#N	EWS-Fli block 59.4, CFTR F508del cor 17.3 (no result: RAD54 branch)
NC(=O)c1ncn([C@@H]2O[C@H](CNS(=O)(=O)c3cc(S(=O)(=O)c4ccccc4)cs3)[C@@H](O)[C@H]2O)n1	none
COc1cccc(CNC(=O)c2cc3c(c(-c4cccc(-c5cccc(C#N)c5)c4)n2)[C@H](CCO)N([S@@](=O)C(C)(C)C)C3)c1	RAD52 anneal inh 59
COC(=O)c1cc(OC)c(OC)cc1NCC(=O)Nc1ccc(C)cc1	LGR2 inh 50
Cn1c(C(=O)N2CCCC(C(=O)NCCCSC3CCCCC3)C2)cc2sccc21 (centres undefined)	none (no result: EWS-Fli block, RAD52 anneal inh, CFTR F508del cor)
Cn1c(/C=C/c2ccc(Cl)cc2Cl)c([N+](=O)[O-])c(=O)n(C)c1=O	LGR2 inh 56
CC(=O)OC1CCC2(C)C(CCC3C4CC=C(C(C)=O)C4(C)OC(=O)CC32)C1 (centres undefined)	LGR2 inh 106.6 (no result: INS-1E GSIS act)
O=S(=O)(c1cccs1)N1CN(C2CCCC2)c2nc3ccccc3nc21	none (no result: RAD54 branch)
O=S(=O)(c1ccc(-c2csc(Nc3ccc(Br)cc3)n2)cc1)N1CCCC1	INS-1E GSIS act 88.9 (no result: EWS-Fli block, RAD52 anneal inh, RAD54 branch, CFTR F508del cor)
c1ccc(-c2cnc(-c3ccccc3)nn2)cc1	LGR2 inh 74 (no result: INS-1E GSIS act)
O=c1cc(-c2ccc(O)c(O)c2)oc2cc(O[C@@H]3O[C@H](CO)[C@@H](O)[C@H](O)[C@H]3O)cc(O)c12	none (no result: INS-1E GSIS act, EWS-Fli block, RAD52 anneal inh, LGR2 inh, CFTR F508del cor)
Cc1ccc(C(=O)Nc2cccc(C(F)(F)F)c2)cc1Nc1cnccn1	CFTR F508del cor 10
Cc1ccc(CSc2nccc(-c3c(C)nc4ccccn34)n2)cc1	EWS-Fli block 56 (no result: INS-1E GSIS act)
CCN(CC)C(=S)SSC(=S)N(CC)CC	CFTR F508del cor 14
O=C1c2ccccc2C(=O)N1Cc1cnc(N2CCN(c3ccccc3)CC2)s1	CFTR F508del cor 11.0 (no result: RAD54 branch)
CC(=O)c1ccc(NC(=S)NNC(=O)NC2CCCCC2)cc1	none (no result: RAD54 branch)
O=C(NN1CCOCC1)c1cc(-c2ccccc2)nc2ccccc12	none (no result: INS-1E GSIS act, EWS-Fli block, RAD52 anneal inh, LGR2 inh, CFTR F508del cor)
COc1ccc(NC(=O)C[C@H]2C(=O)N(CCc3ccccc3)C[C@@H]2c2ccc(OC)cc2)cc1	none
Cc1ccc(S(=O)(=O)Nc2cccc3c2O[C@@H](CN(C)Cc2ccc(Oc4ccccc4)cc2)[C@@H](C)CN([C@H](C)CO)C3=O)cc1	none
CCc1ccc(C(=O)COC(=O)C(Cc2ccccc2)NC(=O)C2CCC(C)CC2)cc1 (centres undefined)	INS-1E GSIS act 47.7 (no result: EWS-Fli block, RAD52 anneal inh, LGR2 inh, CFTR F508del cor)
O=C(Nc1ccccc1)N1CCCCN2[C@H](C1)[C@@H](c1ccc(C3=CCCCC3)cc1)[C@@H]2CO	none
Cc1ccc2c(c1C)-c1c(ccc(C)c1C)C(=O)C2=O	EWS-Fli block 59, LGR2 inh 55 (no result: RAD54 branch)
CCN(c1cccc(C)c1)S(=O)(=O)c1ccc(-c2cc(C)no2)s1	EWS-Fli block 55, CFTR F508del cor 9.2
CCCCn1c(-c2ccncc2)nc2c1c(=O)[nH]c(=O)n2CC(C)C	INS-1E GSIS act 70.1 (no result: EWS-Fli block, RAD52 anneal inh, CFTR F508del cor)
CN(CC(=O)Nc1cccc(S(=O)(=O)N2CCCC2)c1)CC(=O)Nc1ccc(Cl)c(C(F)(F)F)c1	none
COc1cc(OC)c2c(-c3cccc(-c4ccc(N(C)C)cc4)c3)cc(=O)oc2c1	EWS-Fli block inconclusive
Cc1ccc(Nc2nc(CSc3nnc(-c4ccncc4)n3C)cs2)cc1	none (no result: EWS-Fli block, RAD52 anneal inh, CFTR F508del cor)
CCOC(=O)C(C)Sc1nnc(NC(=O)c2cccc([N+](=O)[O-])c2C)s1 (centres undefined)	none (no result: EWS-Fli block, RAD52 anneal inh, RAD54 branch, CFTR F508del cor)
COc1ccc2c3c([nH]c2c1)[C@@H](CO)N(S(=O)(=O)c1cn(C)cn1)CC31CCN(CC2CCCCC2)CC1	CFTR F508del cor 8.6 (no result: RAD54 branch)
CCc1ccc(OCC(=O)NNC(=O)c2cnccn2)c(Br)c1	none
O=C(NNC1OC(CO)C(O)C(O)C1O)c1cccc(Br)c1 (centres undefined)	none (no result: RAD54 branch)
O=C(N/N=C/c1ccccc1)c1ccco1	none (no result: RAD54 branch)
O=C(NCCSc1ccccn1)c1ccc(Cl)cc1	none
ClC(Cl)(c1nnnn1-c1ccccc1)c1nnnn1-c1ccccc1	INS-1E GSIS act 138.6 (no result: EWS-Fli block, RAD52 anneal inh, CFTR F508del cor)
CCSc1ccc2nnc(-c3ccc(F)cc3)n2n1	INS-1E GSIS act 60.8
O=C(Oc1c(CN2CCOCC2)cc(Cl)c2cccnc12)c1ccccc1	none (no result: RAD54 branch, CFTR F508del cor)
CCC(C)C(NC(N)=O)C(=O)Nc1ccc(OCc2ccccc2)cc1 (centres undefined)	none
C[C@@H]1O[C@H](C2CCCC2)CC2=C1C(=O)OC(C)(C)O2	INS-1E GSIS act 60 (no result: RAD54 branch)
CCOC(=O)C1=C(COC(=O)/C=C/c2cccc(OC)c2OC)NC(=O)NC1C (centres undefined)	INS-1E GSIS act 57
CN(C)c1ccc(N=Nc2nccs2)cc1	LGR2 inh 85.6 (no result: INS-1E GSIS act)
COc1ccc(/C=C2\N=C(c3ccccc3)N(c3ccc(C(=O)O)cc3)C2=O)cc1OC	INS-1E GSIS act 71.0
Cc1ccc(C(=O)c2ccc(C)cc2)cc1	none
C[C@H]1CCCCO[C@@H](CN(C)S(=O)(=O)c2cccs2)[C@@H](C)CN([C@@H](C)CO)C(=O)c2cc(NS(=O)(=O)c3cn(C)cn3)ccc2O1	RAD52 anneal inh 109.2
Nc1ccc(-n2nnnc2-c2ccco2)cc1	none (no result: EWS-Fli block, RAD52 anneal inh, LGR2 inh, CFTR F508del cor)
OCCN1CCN(c2cc(-c3ccc(CO)cc3)nc3ccnn23)CC1	none (no result: INS-1E GSIS act, LGR2 inh)
Cc1ccccc1CC(=O)Nc1ccc2c(c1)c(=O)n(C)n2-c1cccs1	none
CC1=C(C(=O)NC2CCCC(C)C2C)C2(CCCCC2)OC1=O (centres undefined)	none
CN1[C@@H]2Cn3c(ccc(C4=CCCCC4)c3=O)[C@H]1[C@@H](C(=O)N1CCCCC1)[C@@H]2CO	none
CC(Oc1ccc2oc3ccccc3c2c1)C(=O)NC12CC3CC(CC(C3)C1)C2 (centres undefined)	none (no result: INS-1E GSIS act, RAD54 branch, LGR2 inh, CFTR F508del cor)
Cc1cc2c(c(/C=C/C(=O)c3ccccc3)c1)OC1(C=C2)Oc2ccccc2C(=O)N1C (centres undefined)	LGR2 inh 50 (no result: RAD54 branch)
COCC(=O)N(C)C[C@H]1Oc2ncc(-c3ccccc3OC)cc2C(=O)N([C@H](C)CO)C[C@H]1C	none
COc1ccc(CN(C)C[C@H]2OCCCC[C@H](C)Oc3ccc(NS(=O)(=O)c4ccc(OC)cc4)cc3C(=O)N([C@H](C)CO)C[C@H]2C)cc1	none (no result: RAD52 anneal inh)
CCN1CCCC(OC(=O)c2cc(-c3ccccc3Cl)nc3ccccc23)C1 (centres undefined)	CFTR F508del cor 12 (no result: RAD54 branch)
O=C(C#Cc1ccccc1)c1ccco1	EWS-Fli block 64.0, LGR2 inh 50.0
COc1cc(/C=C2\CC(C(C)(C)C)C/C(=C\c3cc(OC)c(OC)c(OC)c3)C2=O)cc(OC)c1OC (centres undefined)	EWS-Fli block 82
COc1ccc(C(C)NC(=O)c2ccc(Cl)cc2)cc1OC (centres undefined)	none (no result: EWS-Fli block, RAD52 anneal inh, RAD54 branch, CFTR F508del cor)
O=C(Nc1ccc(S(=O)(=O)NC2=NCCCCC2)cc1)c1ccc([N+](=O)[O-])s1	EWS-Fli block 59.4
Cc1nc(=S)c2c([nH]1)-c1ccccc1CC21CCCCC1	EWS-Fli block 54
